ELG1 genotox: inducers of genotoxicity in HEK293T ELG1-luciferase cells | HEK293T ELG1-luciferase reporter, luminescence, 16 h | Potency, µM (highest dose often 46 µM), without a hit: at the highest dose activity change, positive = activation, most hits filed as activators | AID 504466 | hit rate 1.3% among 330,000; also: % of control where 0% means no effect; nearly all actives have a fitted effect of over 60% in size
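Genotoxic stress is detected as increased luminescence from luciferase-tagged ELG1 in HEK293T cells, measured with ONE-Glo after a 16 hr treatment at 37 °C.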
NPC1 promoter act: activators of NPC1 promoter; Huh7 NPC1 promoter luciferase reporter, 24 h; hit rate 2.4% among 320,000; Potency, µM (top dose mostly 9.22 µM), for the others: top-dose activation, hits mostly activators; AID 485313; also: % of control where 0% means no effect; nearly all actives have a fitted effect of over 60% in size
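In 1536-well qHTS, Huh7 cells harboring an NPC1 promoter–luciferase construct received compound for 24 h; activation was quantified by luminescence following luciferase reagent addition.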
FLuc counter: inhibits or activates purified firefly luciferase, miR-21 counter-screen; Potency, µM (highest dose often 57.5 µM), inactives show at the top dose activity change, negative = inhibition, actives largely listed as inhibitors; purified FLuc, Km substrates, luminescence inhibition; AID 588342; P08659; hit rate 6.9% among 360,000;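 also: plate controls were vehicle for no effect and reference inhibitor for full effect; nearly all actives have a fitted effect of over 55% in size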
Target sequence (P08659 whole entry, looked up): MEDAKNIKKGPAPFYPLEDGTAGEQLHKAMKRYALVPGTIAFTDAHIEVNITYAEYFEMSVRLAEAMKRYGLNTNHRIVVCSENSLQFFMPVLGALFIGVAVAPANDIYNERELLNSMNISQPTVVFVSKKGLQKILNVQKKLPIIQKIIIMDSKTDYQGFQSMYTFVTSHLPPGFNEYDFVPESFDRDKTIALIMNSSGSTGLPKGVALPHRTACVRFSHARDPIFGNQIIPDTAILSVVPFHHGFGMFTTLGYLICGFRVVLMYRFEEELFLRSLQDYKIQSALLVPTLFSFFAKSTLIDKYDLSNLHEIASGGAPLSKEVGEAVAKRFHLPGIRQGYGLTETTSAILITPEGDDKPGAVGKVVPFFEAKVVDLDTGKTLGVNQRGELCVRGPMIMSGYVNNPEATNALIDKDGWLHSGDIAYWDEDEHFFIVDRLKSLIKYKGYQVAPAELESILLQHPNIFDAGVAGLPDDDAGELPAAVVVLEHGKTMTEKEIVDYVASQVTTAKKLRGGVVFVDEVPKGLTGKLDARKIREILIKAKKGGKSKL
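Purified P. pyralis luciferase (10nM final) with 10uM D-luciferin and 10uM ATP (Km levels) in 50mM Tris acetate pH 7.5, 10mM Mg acetate, 0.01% Tween-20, 0.05% BSA; qHTS 6-point titration, ~60 µM downward; luminescence read.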
p53 reactivation: re-activators of mutant p53; hit rate 0.063% among 320,000; Potency, µM (titrated, usually from 92.2 µM), for the others: at the highest dose activity change, positive = activation, usual class: activators; AID 504706; H1299 p53-A138V BP100-luciferase reporter, luminescence, 24 h; also: % of control where 0% means no effect; nearly all actives have a fitted effect of over 45% in size
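p53-null H1299 cells stably carrying temperature-sensitive p53-A138V and a BP100-luciferase reporter were pinned with compounds (4-point, 1:5 series) and held 24 hrs at 37 deg C. Luminescence was read 10 min after detection reagent.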
Rab9 prom act: activators of Rab9 promoter; Huh7 Rab9 promoter-luciferase reporter, luminescence, 24 h; Potency, µM (top dose mostly 9.22 µM), without a hit: at the highest dose activation, negative = inhibition, usual class: activators; hit rate 2.8% among 320,000; also: % of control where 0% means no effect; nearly all actives have a fitted effect of over 60% in size
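Huh7 cells stably carrying Rab9 promoter–luciferase reporter, plated 1500 cells/well, compound added after 2 h and incubated 24 h at 37 °C; luciferase luminescence then read after 10 min with detection reagent.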
SMN2 splice up: enhancers of SMN2 splice variant expression. HEK293 SMN2-luciferase splicing reporter, luminescence, 30-36 h. Potency, µM (top dose mostly 46.1 µM), without a hit: at the top dose activity change, positive = activation, actives largely listed as activators. hit rate 2.8% among 210,000. AID 1458; also: % of control where 0% means no effect; nearly all actives have a fitted effect of over 55% in size
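HEK293 cells carry an SMN2 minigene-luciferase reporter in which exon 7 inclusion puts luciferase in frame. Cells were seeded at 2000 cells/well, attached for 10-12 hours, then exposed to compounds for 30-36 hours at 37C before ONE-Glo luminescence.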
The depositor's hits bear a star; ? = inconclusive; · = no result shown; [ ] = another dose, or the depositor's remark. An excerpt weighted towards active compounds, which were near 7.4% of everything screened. Calls follow the shape of the dose curve; as a rule, active = well fitted curve in the direction sought with a large enough effect; inconclusive = small, poorly fitted or top-dose-only effect, or another doubt; inactive = no such curve, though single readings can be large; an effect the other way counts as inactive or inconclusive. Potency is read from the fitted curve at half-maximal effect.

SMILES | ELG1 genotox | NPC1 promoter act | FLuc counter | p53 reactivation | Rab9 prom act | SMN2 splice up
Cc1c(CC(=O)N2CCC(C(N)=O)CC2)c(=O)oc2cc3c(cc12)CCC1(CCCCC1)O3 | -5% | 6% | 19µM* | -1% | -6% | ·
O=C(c1cccc(S(=O)(=O)Nc2ccc(F)cc2)c1)N1CCC1 | -1% | -3% | 0% | 11% | 1% | ·
CCOC1=NN(c2ccc(Cl)cc2)C(=O)/C1=C\N(C)C | 1% | 5% | -4% | 5% | -2% | -21%
Fc1ccc(C2=CC(c3cccs3)n3nnnc3N2)cc1 (stereo not given) | 5% | -2% | -1% | 9% | 8% | ·
O=C(Nc1ccc(Cl)cc1Cl)c1cc(S(=O)(=O)N2CCc3ccccc32)ccc1F | · | · | -8% | · | · | ·
Fc1ccccc1NC(=S)NCCc1ccc(Cl)cc1 | ? | ? | 19µM* | 18% | ? | ·
CC(C)c1ccc(C(CC(=O)O)N2Cc3ccccc3C2=O)cc1 (stereo not given) | -1% | -4% | 1% | 3% | -2% | ·
CCCOc1ccc(/C=N/Nc2ccccn2)cc1OC | ? | ? | 3.4µM* | 10% | 2µM* | 10µM*
N#C/C(=C(/O)COc1ccc(Cl)cc1)c1nc2ccccc2s1 | -10% | 4% | 24µM* | 7% | -2% | -15%
C/C(=N\NC(=O)c1ccc([N+](=O)[O-])cc1Cl)c1ccccc1 | ? | ? | ? | 13% | 3.5µM* | ·
Cc1cccc(CNC(=O)c2ccc(Cn3c(SCc4ccccc4)nc4cccnc43)cc2)c1 | · | · | 9.5µM* | · | · | ·
N/C(=N\OC(=O)c1ccc2c(c1)OCO2)c1cccc(Br)c1 | ? | ? | 0.13µM* | 24% | 4.5µM* | ·
COc1ccc(/C=C2\CCC(C3CCCC3)C2=O)cc1Cn1nc(C)cc1C (stereo not given) | 2% | -3% | ? | 1% | 0% | -26%
CC1=C(/C=C/C(C)=C/C=C/C(C)=C/C=O)C(C)(C)CCC1 | · | · | · | · | · | 3%
O=C(Nc1cc2c3c(c1)CC(=O)N3CCC2)c1ccc(Br)cc1 | 11% | 0% | 15µM* | 2% | 0% | ·
C=CCC(C)(O)C(=O)OCC (stereo not given) | · | · | · | · | · | -4%
CC(=O)c1ccc(N/C=C\C(=O)c2ccc(C)cc2)cc1 | 8.2µM* | 2.5µM* | 1.9µM* | ? | 4µM* | 16µM*
CN(N=O)C(=O)N[C@H]1[C@@H](O)[C@H](O)[C@H](CO)O[C@@H]1O | · | · | · | · | · | -4%[20.6 µM]
COc1ccc(Nc2oc(-c3ccc(Cl)cc3)nc2C#N)cc1 | ? | ? | 2.7µM* | 3% | ? | 14µM*
Cn1cnnc1SCC(=O)Nc1ccc2nc(SCc3ccccc3)sc2c1 | ? | 3.5µM* | 11µM* | -13% | ? | -9%
O=C(OCC(=O)c1ccc(Cl)s1)c1cnccn1 | 2% | -5% | 19µM* | -14% | 8% | ·
COC(=O)N[C@H](C[N+](=O)[O-])C(C)(C)C | · | · | · | · | · | -4%
CC(=O)NS(=O)(=O)c1ccc(N=NN2CCCCC2)cc1 | 2% | -2% | 2% | 2% | 1% | 2%
COc1ccc(CNC(=O)C(=O)NCC(c2ccco2)S(=O)(=O)c2ccc(Cl)cc2)cc1 (stereo not given) | · | · | -2% | · | · | ·
Cc1ccc(N=Nc2cc(C)ccc2O)c(C)c1 | ? | ? | 4.8µM* | ? | ? | ·
SMILES | ELG1 genotox | NPC1 promoter act | FLuc counter | p53 reactivation | Rab9 prom act | SMN2 splice up
O=C(CSc1ccc([N+](=O)[O-])cn1)Nc1ccc2c(c1)OCCO2 | 3% | 0% | ? | -8% | 0% | -6%
COc1cc2ccccc2cc1C(=O)Nc1cccc(-c2nc3cc(C)c(C)cc3o2)c1 | · | · | 1.2µM* | · | · | -2%
CNc1nnc(SCC(=O)c2cc(C)n(C3CC3)c2C)s1 | ? | ? | · | ? | 3.5µM* | ·
COC(=O)CSc1nc2ccc(C)cc2cc1C#N | ? | 3.5µM* | ? | ? | 0.79µM* | 2.8µM*
O=c1[nH]c(N/N=C\c2ccc3c(c2)OCO3)nc2ccccc12 | ? | 0.79µM* | 3.8µM* | ? | 0.56µM* | 8.9µM*
COc1ccc(-c2nnc(SCC(=O)c3ccc[nH]3)o2)cc1 | ? | 3.2µM* | 4.3µM* | ? | 1.6µM* | 8.9µM*
Cc1ccc(C(=O)NCCc2ccccc2)cc1 | ? | ? | 0.54µM* | 2% | 0.04µM* | ·
COc1ccc(-c2cc(=O)c3cc(O)ccc3o2)cc1 | 5.8µM* | 1.4µM* | 1.7µM* | 2% | 1.6µM* | ·
Cc1cc(Nc2cc(F)ccc2C)nc(-n2nc(C)cc2C)n1 | · | · | -10% | · | · | ·
COc1ccc(Cn2c(SCc3ccc(C(=O)NCc4ccc(C)cc4)cc3)nc3cccnc32)cc1 | · | · | ? | · | · | -17%
O=C(CSc1ccc(-c2ccccn2)nn1)N1CCc2ccccc21 | 11% | 5% | ? | 5% | 16% | 12%
Cc1cccc(Cn2c(=O)n(CCCCC(=O)NCc3ccc4c(c3)OCO4)c(=O)c3ccccc32)c1 | · | · | -17% | · | · | -5%
O=C(Nc1ncccc1O)c1ccc2c(c1)OCO2 | ? | 4µM* | ? | ? | 3.5µM* | ·
COc1ccc2c(c1)-c1nc(NC(=O)c3cccs3)sc1CC2 | -1% | 3% | 19µM* | 14% | 20% | 4%
COc1ccccc1N1CCN(C(=O)CCc2c(C)nn(-c3ccc(N4CCCC4)nn3)c2C)CC1 | · | · | 2% | · | · | ·
O=C(Nc1ccc(Cl)c(Cl)c1)N1CCSCC1 | -1% | 0% | ? | 19% | 1% | -2%
COc1ccc(-c2cc(-c3ccccc3)nc3c2COc2ccccc2-3)cc1 | · | · | -3% | · | · | 5%
Cc1cc(C(=O)N/N=C/C=C/c2ccccc2)n[nH]1 | 0% | -4% | ? | 3% | 9% | ·
C=Cc1ccccn1 | · | · | · | · | · | 7%
Cc1cc(C)cc(Oc2coc3cc(OCC(=O)NC4CCCCC4)ccc3c2=O)c1 | · | · | 3% | · | · | -3%
CCCN(CC(=O)Nc1ccccc1OC)C(=O)c1cccc(S(=O)(=O)Nc2ccc(OC)cc2)c1 | -6% | 4% | -1% | -4% | 5% | ·
CC1CCCN(C(=O)C2CCN(C(=O)Nc3ccccc3)CC2)C1 (stereo not given) | -2% | 2% | -1% | 18% | 0% | ·
